13 targets from the supplement of paper PMC10849652 can be followed below.

Of roughly 7,900 targets only a part is listed; those with a hit were picked by preference. About 0.6% of all pairs of compound and target were hits. Unmarked numbers belong to inactive results.

Holding throughout (assay): log2 fold change, soluble protein after heating vs DMSO (PISA); higher = thermal stabilisation; K562 cells, 10 uM, 30 min; active = over 0.2 and 3.5 SD of the protein, either way, in both replicates (recomputed)
Compound in assay [1]: NC(=O)Nc1cc(-c2cccc(F)c2)sc1C(=O)N[C@H]1CCCNC1
A digest of the protocol: (§1)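 Values are thermal stability changes relative to control samples and are taken from duplicates. They are stated as log2 fold changes. Before quantification by TMTpro 16plex LC-MS/MS with equalised channel sums, K562 cells at 2×10^6 cells/mL were treated with 10 μM compound for 30 min, heated in aliquots for 3 min across 48°C-58°C, pooled, extracted in PBS with 0.5% NP-40 at 4°C, and centrifuged at 21,000xg for 90 min to give the soluble supernatant.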

Compound in assay [2]: NC(=O)c1cnc(N[C@@H]2CCCC[C@@H]2N)nc1Nc1cccc(-n2nccn2)c1
A digest of the protocol: as §1

Compound in assay [3]: NC1(c2ccc(-c3nc4ccn5c(=O)[nH]nc5c4cc3-c3ccccc3)cc2)CCC1
The method, boiled down:
as §1

Compound in assay [4]: NCC(=O)Nc1ccc(-n2nc(C(F)(F)F)cc2-c2ccc3c(ccc4ccccc43)c2)cc1
The method, boiled down: as §1

Compound in assay [5]: Nc1ccccc1NC(=O)c1ccc(CNC(=O)OCc2cccnc2)cc1 [entinostat]
The method, boiled down:
as §1

Compound in assay [6]: O=C(CCCCCCC(=O)Nc1ccccc1)NO [vorinostat]
A digest of the protocol:
as §1

Compound in assay [7]: O=C(CCCCCCNC(=O)c1cnc(N(c2ccccc2)c2ccccc2Cl)nc1)NO [citarinostat]
The method, boiled down: as §1

Compound in assay [8]: O=C(O)c1ccc2c(c1)nc(Nc1cccc(Cl)c1)c1ccncc12 [silmitasertib]
A digest of the protocol:
as §1

Compound in assay [9]: O=C1NC(=O)C(c2cnc3ccccn23)=C1c1cn2c3c(cc(F)cc13)CN(C(=O)N1CCCCC1)CC2
The method, boiled down:
as §1

Compound in assay [10]: c1cc(OCCN2CCCCC2)cc(-c2n[nH]c3ccc(-c4nnc[nH]4)cc23)c1
A digest of the protocol:
as §1

Compound in assay [11]: c1cn2cc(-c3ccc4cn[nH]c4c3)nc(Nc3ccc(N4CCOCC4)cc3)c2n1 [entospletinib]
A digest of the protocol:
as §1

Chain of UniProt Q07157 (Q07157 whole entry, looked up): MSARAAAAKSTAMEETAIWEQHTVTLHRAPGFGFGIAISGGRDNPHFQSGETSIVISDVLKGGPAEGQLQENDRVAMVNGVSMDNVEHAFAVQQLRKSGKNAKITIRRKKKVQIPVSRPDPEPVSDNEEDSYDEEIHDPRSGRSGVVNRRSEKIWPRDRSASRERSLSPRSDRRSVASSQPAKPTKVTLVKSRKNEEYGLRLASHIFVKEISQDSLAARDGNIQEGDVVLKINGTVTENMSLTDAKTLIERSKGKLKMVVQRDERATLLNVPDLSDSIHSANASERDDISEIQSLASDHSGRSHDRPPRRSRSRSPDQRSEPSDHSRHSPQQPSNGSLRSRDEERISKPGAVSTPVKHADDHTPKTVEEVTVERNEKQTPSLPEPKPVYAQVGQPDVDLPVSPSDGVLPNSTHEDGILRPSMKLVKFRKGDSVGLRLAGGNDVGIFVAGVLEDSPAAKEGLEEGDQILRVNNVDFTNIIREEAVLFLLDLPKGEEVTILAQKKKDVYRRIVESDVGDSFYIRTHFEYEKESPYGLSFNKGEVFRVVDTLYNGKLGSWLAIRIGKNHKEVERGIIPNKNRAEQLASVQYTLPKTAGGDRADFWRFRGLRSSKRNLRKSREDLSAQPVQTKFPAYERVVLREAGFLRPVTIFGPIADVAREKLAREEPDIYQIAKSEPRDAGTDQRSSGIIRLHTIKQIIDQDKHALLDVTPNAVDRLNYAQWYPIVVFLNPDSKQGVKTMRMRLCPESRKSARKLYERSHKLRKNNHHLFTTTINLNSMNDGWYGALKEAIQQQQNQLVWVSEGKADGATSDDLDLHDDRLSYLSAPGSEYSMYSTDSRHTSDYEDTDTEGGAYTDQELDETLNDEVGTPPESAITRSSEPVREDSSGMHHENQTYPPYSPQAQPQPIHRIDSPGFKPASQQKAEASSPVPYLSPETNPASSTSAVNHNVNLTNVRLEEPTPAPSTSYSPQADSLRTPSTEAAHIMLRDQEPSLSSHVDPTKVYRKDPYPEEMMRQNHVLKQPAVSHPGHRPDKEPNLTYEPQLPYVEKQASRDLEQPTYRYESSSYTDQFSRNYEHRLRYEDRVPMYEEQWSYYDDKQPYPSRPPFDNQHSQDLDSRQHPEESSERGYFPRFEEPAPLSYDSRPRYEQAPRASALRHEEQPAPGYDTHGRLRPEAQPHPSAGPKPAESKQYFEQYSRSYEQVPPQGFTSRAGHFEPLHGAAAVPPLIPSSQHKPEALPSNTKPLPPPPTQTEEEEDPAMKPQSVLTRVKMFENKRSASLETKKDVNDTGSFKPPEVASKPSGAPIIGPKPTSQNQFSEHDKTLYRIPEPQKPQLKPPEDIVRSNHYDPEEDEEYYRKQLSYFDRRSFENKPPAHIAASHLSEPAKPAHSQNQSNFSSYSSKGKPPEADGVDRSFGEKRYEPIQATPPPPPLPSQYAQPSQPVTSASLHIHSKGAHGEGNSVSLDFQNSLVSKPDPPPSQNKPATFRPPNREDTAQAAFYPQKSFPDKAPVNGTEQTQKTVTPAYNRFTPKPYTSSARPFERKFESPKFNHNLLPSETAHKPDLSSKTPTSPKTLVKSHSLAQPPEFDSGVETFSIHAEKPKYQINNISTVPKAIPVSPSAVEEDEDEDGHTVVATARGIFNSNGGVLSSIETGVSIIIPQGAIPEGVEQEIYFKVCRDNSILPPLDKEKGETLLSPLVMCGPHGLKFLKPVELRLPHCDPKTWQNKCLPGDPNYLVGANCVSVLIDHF
Chain of UniProt Q9BSF4 (Q9BSF4 whole entry, looked up): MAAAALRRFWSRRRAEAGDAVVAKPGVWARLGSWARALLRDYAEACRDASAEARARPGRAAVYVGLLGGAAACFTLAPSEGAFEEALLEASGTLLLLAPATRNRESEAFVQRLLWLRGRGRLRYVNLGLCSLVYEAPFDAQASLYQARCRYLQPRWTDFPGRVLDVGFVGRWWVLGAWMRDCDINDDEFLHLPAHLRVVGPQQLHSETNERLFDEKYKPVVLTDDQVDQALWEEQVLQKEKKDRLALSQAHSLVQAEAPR
Chain of UniProt O60264 (O60264 whole entry, looked up): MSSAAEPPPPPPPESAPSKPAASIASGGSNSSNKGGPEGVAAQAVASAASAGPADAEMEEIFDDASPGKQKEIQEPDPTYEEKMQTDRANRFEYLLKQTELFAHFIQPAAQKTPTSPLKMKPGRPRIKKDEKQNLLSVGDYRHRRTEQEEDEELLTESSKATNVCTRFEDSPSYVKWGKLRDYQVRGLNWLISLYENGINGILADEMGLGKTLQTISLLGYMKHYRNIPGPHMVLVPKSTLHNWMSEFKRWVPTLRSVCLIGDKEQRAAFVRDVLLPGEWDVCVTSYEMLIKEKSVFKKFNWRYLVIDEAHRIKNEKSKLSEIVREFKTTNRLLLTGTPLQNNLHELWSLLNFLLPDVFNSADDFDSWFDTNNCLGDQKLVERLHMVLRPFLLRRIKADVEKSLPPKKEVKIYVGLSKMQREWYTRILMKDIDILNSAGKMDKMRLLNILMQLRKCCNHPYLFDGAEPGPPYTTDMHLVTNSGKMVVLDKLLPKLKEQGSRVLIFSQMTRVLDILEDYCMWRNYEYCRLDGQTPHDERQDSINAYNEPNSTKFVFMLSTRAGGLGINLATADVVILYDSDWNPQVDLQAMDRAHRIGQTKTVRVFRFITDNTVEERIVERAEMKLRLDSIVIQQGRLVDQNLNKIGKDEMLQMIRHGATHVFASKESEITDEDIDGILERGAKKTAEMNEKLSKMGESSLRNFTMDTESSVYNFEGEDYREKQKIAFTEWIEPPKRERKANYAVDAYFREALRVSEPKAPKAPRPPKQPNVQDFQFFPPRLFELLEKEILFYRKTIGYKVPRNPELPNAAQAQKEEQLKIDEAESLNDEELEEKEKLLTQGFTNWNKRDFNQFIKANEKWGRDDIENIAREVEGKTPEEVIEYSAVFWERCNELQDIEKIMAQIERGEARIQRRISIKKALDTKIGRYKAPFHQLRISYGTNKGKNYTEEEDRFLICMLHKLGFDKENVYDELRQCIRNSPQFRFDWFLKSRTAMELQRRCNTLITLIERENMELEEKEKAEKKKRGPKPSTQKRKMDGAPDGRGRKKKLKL
Chain of UniProt P27105 (P27105 whole entry, looked up): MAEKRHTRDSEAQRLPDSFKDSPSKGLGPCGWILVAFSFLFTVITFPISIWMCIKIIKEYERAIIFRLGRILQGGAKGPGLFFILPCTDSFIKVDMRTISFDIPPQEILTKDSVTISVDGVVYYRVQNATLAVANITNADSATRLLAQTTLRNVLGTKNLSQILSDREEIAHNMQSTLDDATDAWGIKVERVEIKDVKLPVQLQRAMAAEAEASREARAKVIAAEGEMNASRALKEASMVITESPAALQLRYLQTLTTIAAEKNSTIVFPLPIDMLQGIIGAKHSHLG
Chain of UniProt P08579 (P08579 whole entry, looked up): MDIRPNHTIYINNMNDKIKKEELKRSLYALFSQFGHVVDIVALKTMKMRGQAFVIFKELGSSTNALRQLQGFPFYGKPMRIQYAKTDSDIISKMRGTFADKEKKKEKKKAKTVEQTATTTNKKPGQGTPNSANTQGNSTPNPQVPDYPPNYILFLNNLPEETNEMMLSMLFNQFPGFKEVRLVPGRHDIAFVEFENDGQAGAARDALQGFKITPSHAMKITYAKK
Chain of UniProt Q96BZ9 (Q96BZ9 whole entry, looked up): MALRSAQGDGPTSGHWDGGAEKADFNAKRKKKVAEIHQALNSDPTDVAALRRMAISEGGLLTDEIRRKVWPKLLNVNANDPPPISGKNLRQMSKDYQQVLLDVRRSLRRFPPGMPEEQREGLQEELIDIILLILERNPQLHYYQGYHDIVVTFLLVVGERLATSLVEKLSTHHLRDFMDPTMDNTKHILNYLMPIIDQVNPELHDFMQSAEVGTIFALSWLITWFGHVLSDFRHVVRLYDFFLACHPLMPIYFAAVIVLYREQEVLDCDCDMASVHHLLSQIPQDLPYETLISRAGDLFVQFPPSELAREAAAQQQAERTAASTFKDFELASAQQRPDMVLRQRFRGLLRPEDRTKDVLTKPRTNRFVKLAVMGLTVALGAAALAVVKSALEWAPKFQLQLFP
Chain of UniProt Q6XR72 (Q6XR72 whole entry, looked up): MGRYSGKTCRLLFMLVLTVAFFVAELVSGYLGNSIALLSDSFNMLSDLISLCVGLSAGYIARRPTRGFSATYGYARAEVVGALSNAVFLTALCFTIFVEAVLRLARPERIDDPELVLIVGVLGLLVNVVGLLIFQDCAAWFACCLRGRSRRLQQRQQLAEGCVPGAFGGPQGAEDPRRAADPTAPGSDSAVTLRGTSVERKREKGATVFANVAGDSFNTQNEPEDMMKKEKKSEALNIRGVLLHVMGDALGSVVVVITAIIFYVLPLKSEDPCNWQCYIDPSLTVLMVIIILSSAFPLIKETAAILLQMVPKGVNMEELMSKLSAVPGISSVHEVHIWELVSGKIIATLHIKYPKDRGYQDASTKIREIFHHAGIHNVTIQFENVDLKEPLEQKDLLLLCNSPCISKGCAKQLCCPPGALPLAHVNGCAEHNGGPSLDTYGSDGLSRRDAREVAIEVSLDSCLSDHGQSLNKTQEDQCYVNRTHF
Chain of UniProt Q9NYB0 (Q9NYB0 whole entry, looked up): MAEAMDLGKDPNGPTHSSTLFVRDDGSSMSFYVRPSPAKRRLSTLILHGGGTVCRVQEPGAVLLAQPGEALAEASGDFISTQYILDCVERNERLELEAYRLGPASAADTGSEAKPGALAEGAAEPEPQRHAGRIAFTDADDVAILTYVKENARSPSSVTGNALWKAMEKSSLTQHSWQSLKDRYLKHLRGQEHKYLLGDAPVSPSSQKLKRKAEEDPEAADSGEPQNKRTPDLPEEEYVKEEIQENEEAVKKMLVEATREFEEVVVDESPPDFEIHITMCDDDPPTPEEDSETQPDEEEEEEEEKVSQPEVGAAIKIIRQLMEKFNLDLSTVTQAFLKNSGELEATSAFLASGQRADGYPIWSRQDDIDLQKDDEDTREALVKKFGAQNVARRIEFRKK
Chain of UniProt O60493 (O60493 whole entry, looked up): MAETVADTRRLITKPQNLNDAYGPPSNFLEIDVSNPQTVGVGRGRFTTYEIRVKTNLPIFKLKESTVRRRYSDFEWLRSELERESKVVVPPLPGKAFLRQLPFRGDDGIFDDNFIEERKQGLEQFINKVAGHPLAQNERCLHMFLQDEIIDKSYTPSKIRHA

Consider SLC44A2 isoform 2 (UniProt Q8IWA5), for which the log2 fold change in assay [1] was -0.086; in [2], 0.168; in assay [3], 0.128; in [4], 0.05; in assay [5], -0.06; in [6] it was -0.006. For the same target, the log2 fold change in assay [7] is 0.091; in [8], -0.071; in assay [9] it was -0.075; in [10], -0.289; in assay [11], -0.085.

Take SMARCA5 (UniProt O60264): the log2 fold change in assay [1] is -0.084; in assay [2], -0.121; in assay [3], -0.095; in assay [4], -0.01; in assay [5] it was 0.097; in [6] it was 0.204. Besides, the log2 fold change in [7] was -0.094; in assay [8], 0.028; in assay [9] it was -0.034; in assay [10], 0.03; in assay [11], 0.099.

Consider SMC5 (UniProt Q8IY18), for which the log2 fold change in assay [1] was 0.057; in assay [2], -0.034; in [3], -0.083; in assay [4], -0.051; in assay [5], -0.033; in [6], 0.017. Moreover, the log2 fold change in assay [7] was -0.021; in assay [8], 0.052; in assay [9], -0.1; in [10] it was -0.051; in assay [11], 0.016.

For the target SLC30A10 (UniProt Q6XR72), the log2 fold change is -0.035 in assay [1]; 0.088 in [2]; 0.084 in assay [3]; 0.133 in assay [4]; -0.003 in assay [5]; -0.215 in assay [6]. Besides, the log2 fold change in assay [7] is -0.008; in assay [8] it was -0.05; in assay [9], -0.005; in assay [10] it was -0.432 (active); in assay [11], 0.01.

Consider TIMM29 (UniProt Q9BSF4), for which the log2 fold change is -0.16 in assay [1]; -0.024 in assay [2]; -0.069 in assay [3]; -0.011 in assay [4]; -0.04 in assay [5]; -0.093 in [6]. Further, the log2 fold change is -0.016 in [7]; 0.006 in assay [8]; -0.08 in assay [9]; -0.004 in [10]; 0.033 in assay [11].

As for TBC1D20 isoform 3 (UniProt Q96BZ9), the log2 fold change was -0.062 in assay [1]; 0.052 in [2]; 0.027 in assay [3]; -0.08 in [4]; 0.026 in assay [5]; 0.033 in assay [6]. For the same target, the log2 fold change is 0.293 in assay [7]; 0.03 in assay [8]; -0.007 in assay [9]; 0.03 in [10]; -0.065 in assay [11].

SLC4A2 (UniProt P04920): the log2 fold change was -0.048 in [1]; -0.055 in assay [2]; -0.204 (active) in [3]; -0.123 in assay [4]; 0.028 in assay [5]; 0.023 in [6]. Moreover, the log2 fold change in assay [7] is -0.072; in assay [8], 0.019; in assay [9] it was 0.016; in assay [10] it was -0.084; in assay [11], 0.028.

For the target SUCLA2 (UniProt Q9P2R7), the log2 fold change was -0.021 in [1]; -0.058 in assay [2]; -0.128 in [3]; -0.077 in assay [4]; 0.014 in assay [5]; 0.107 in [6]. Further, the log2 fold change in assay [7] is 0.068; in [8], -0.039; in assay [9], -0.028; in [10], -0.046; in assay [11] it was -0.048.

Regarding TERF2IP (UniProt Q9NYB0), the log2 fold change in assay [1] is 0.009; in assay [2] it was -0.132; in [3] it was 0.007; in assay [4], -0.018; in [5] it was 0.061; in assay [6] it was 0.041. In addition, the log2 fold change in [7] is 0.068; in assay [8], 0.121; in [9] it was -0.051; in assay [10], -0.073; in assay [11] it was -0.026.

As to SNX3 (UniProt O60493), the log2 fold change was -0.014 in assay [1]; -0.241 in assay [2]; -0.19 in assay [3]; -0.001 in assay [4]; 0.025 in assay [5]; 0.105 in assay [6]. Besides, the log2 fold change was 0.048 in assay [7]; 0.132 in [8]; -0.037 in assay [9]; -0.116 in assay [10]; 0.084 in assay [11].

On to TJP1 (UniProt Q07157), for which the log2 fold change in assay [1] is -0.043; in [2], -0.067; in assay [3], 0.033; in assay [4], -0.071; in [5], 0.044; in assay [6] it was 0.049. Moreover, the log2 fold change is 0.041 in assay [7]; -0.158 in assay [8]; -0.056 in assay [9]; -0.092 in assay [10]; 0.009 in [11].

As to STOM (UniProt P27105), the log2 fold change in assay [1] was -0.104; in [2] it was -0.043; in assay [3] it was -0.069; in assay [4] it was -0.019; in assay [5] it was -0.003; in [6], 0.025. The log2 fold change in [7] is 0.007; in assay [8] it was 0.067; in assay [9], 0.042; in assay [10] it was -0.091; in assay [11], 0.048.

Regarding SNRPB2 (UniProt P08579), the log2 fold change in [1] was 0.047; in assay [2], -0.012; in assay [3], 0.03; in [4], 0.038; in assay [5], -0.016; in assay [6] it was -0.027. Besides, the log2 fold change is 0.023 in assay [7]; 0.051 in [8]; 0.046 in assay [9]; -0.034 in [10]; -0.026 in [11].
